Screening results as filed in PubChem BioAssay.
GPR151 activ = activators of human GPR151, primary screen, cell-based, PathHunter beta-arrestin, luminescence; G-protein coupled receptor 151 (Homo sapiens), Q8TDV0; PathHunter beta-arrestin GPR151 cells; activation, % at 11.2 µM; 1% of 650,000 active; AID 1508602, 2020; in the data active = activation above about 4.9%
MITF primary = MITF inhibitors, primary screen, biochemical, AlphaScreen, human; AlphaScreen MITF homodimerization, bead proximity signal; inhibition, % at 2.6 µM; Microphthalmia-associated transcription factor (Homo sapiens), O75030; 0.91% of 650,000 active; AID 1259374, 2018; in the data active = inhibition above about 50%
Target sequence (O75030 whole entry, looked up): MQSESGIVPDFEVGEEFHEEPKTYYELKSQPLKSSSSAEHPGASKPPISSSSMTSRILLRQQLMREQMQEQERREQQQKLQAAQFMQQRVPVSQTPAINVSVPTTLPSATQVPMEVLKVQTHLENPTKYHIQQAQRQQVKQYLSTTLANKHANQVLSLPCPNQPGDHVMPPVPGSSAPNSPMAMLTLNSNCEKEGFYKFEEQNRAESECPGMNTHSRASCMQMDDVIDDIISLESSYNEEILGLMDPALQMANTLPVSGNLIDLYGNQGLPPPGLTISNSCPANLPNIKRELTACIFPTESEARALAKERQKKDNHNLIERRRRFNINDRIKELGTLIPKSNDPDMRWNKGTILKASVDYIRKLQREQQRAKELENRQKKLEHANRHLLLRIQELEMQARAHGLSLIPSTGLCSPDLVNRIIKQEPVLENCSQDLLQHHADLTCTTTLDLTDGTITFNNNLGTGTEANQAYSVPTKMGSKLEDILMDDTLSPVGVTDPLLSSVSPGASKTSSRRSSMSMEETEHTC
TEAD-YAP inh = TEAD-YAP interaction inhibition, primary screen, TEAD-YAP interaction inhibitor project, luminescence, HEK-TIYL cells; TEAD-Gal4/YAP UAS-luciferase luminescence; 1.4% of 640,000 active; inhibition, % at 9.12 µM; in the data active = inhibition above about 32%
FBW7 act = FBW7 E3 ligase activators, primary screen, biochemical, AlphaScreen, human; F-box/WD repeat-containing protein 7 (Homo sapiens), Q969H0; AlphaScreen FBW7–phospho-cyclin E peptide binding, activator screen; normalized activity (activation), % at 26.1 µM; 0.13% of 650,000 active; AID 1259310, 2017; in the data active = normalized activity above about 1.9%;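 note: purified mutant Fbw7 with reduced substrate affinity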
MITF inh conf = MITF inhibitors, retest of hits, confirmation, biochemical, AlphaScreen, triplicate | 16% of 4,700 active | shares compounds with MITF primary | inhibition, % at 2.6 µM | AlphaScreen MITF homodimerization, biotin/His-MITF beads;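 active = inhibition above a cutoff derived from the DMSO control wells, cut at about 28% in these data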;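 note: inhibitors lower the bead chemiluminescence by keeping MITF from dimerizing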
AS interf DR = AlphaScreen optical interference compounds, dose response, counter-screen, biochemical, HTS. shares compounds with MITF primary. AlphaScreen optical interference counterscreen, cell-free. IC50, µM. 6% of 480 active; call rule not given here
AlphaScreen intf2 = AlphaScreen optical interference compounds, counter-screen for MITF inhibitor project, biochemical, triplicate; shares compounds with MITF primary; LysRS AlphaScreen counterscreen, signal interference; inhibition, % at 2.6 µM; 7.6% of 4,700 active; AID 1259376, 2018;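 active = inhibition above a cutoff derived from the DMSO control wells, cut at about 30% in these data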
Hits are given with their value; n = inactive; x = no result given. Most compounds without a hit are left out; they make up all but 3.5% or so of the library.

SMILES	GPR151 activ	MITF primary	TEAD-YAP inh	FBW7 act	MITF inh conf	AlphaScreen intf2	others
O=C(NCC1CCCN(Cc2ccc(OCc3ccccc3)cc2)C1)c1cccnc1 (stereo unspecified)	n	51	n	n	n	n
O=C(CN1CCN(C(=O)CSc2ccc(F)cc2)CC1)c1cccs1	n	80	n	n	n	n
COCCSc1nnc(-c2ccncc2)n1C	n	58.8	n	n	n	n
Cc1ccc(S(=O)(=O)N2CCN(Cc3ccccc3Br)CC2)cc1	n	61	n	n	n	n
CCCCc1ccc(C2=N/C(=C\c3ccc(F)cc3)C(=O)N2c2ccc(F)cc2)cc1	n	n	n	n	x	x
O=C(CSc1nnnn1-c1cccc2ccccc12)NCC1CCCO1 (stereo unspecified)	n	n	n	n	x	x
Fc1ccccc1NC(=S)N/N=C/c1ccc(N2CCOCC2)o1	n	n	n	n	x	x
CC(=O)c1cccc(NC(=O)C(=O)NCc2ccncc2)c1	n	n	n	n	x	x
Cc1cc2c(N3CCN(c4ccccc4)CC3)ncnc2s1	n	n	n	n	x	x
CC(=O)N(/C=C1\Sc2ccccc2C1=O)c1ccc(I)cc1	n	n	n	n	x	x
O=[N+]([O-])c1ccccc1S(=O)(=O)N1CCN(Cc2ccccc2Br)CC1	n	65	n	n	n	n
CC1CCCCN1S(=O)(=O)c1ccc(C(=O)Nc2ccc(S(N)(=O)=O)cc2)cc1 (stereo unspecified)	n	n	n	n	x	x
Cc1ccc(C(=O)Nc2ncc(Cc3cccc(Cl)c3)s2)cc1	n	n	n	n	x	x
N/N=C(\Cc1ccc2ccccc2n1)c1ccccc1	n	n	n	n	x	x
CCCCc1nc2ccccc2c(NC(=O)CNC2CCCCC2)c1CCC	n	66.3	n	n	n	n
O=C(Nc1ccc(Cl)c(Cl)c1)c1cc(S(=O)(=O)N2CCN(c3ccccc3)CC2)ccc1F	n	n	n	n	x	x
COc1ccc(CCNC(=O)C(=O)NCCC(C)C)cc1OC	n	n	n	n	x	x
CCOc1ccc(OCCCCN2CCN(C)CC2)cc1	n	86.1	n	n	n	n
CCOC(=O)CSc1nc2ccsc2c(=O)n1CCc1ccccc1	n	n	n	n	x	x
Cc1ccc(C(c2ccc(C)o2)c2ccccc2N)o1	n	67.1	n	n	n	n
Cc1nc2sc3c(c2c2nnc(SCC(=O)NC(C)(C)C)n12)CCCC3	n	n	n	n	x	x
COc1cccc(C(NC(=O)c2cccnc2)c2nccn2C)c1OC (stereo unspecified)	n	n	n	n	x	x
CC(C)C(=O)NCCc1nc2ccccc2n1Cc1ccccc1	n	n	n	n	x	x
O=C(CSc1ccc(F)cc1)NCC1(CO)CC1	n	n	n	n	x	x
O=C(NCc1cccnc1)c1cc2ccccc2o1	n	51.5	n	n	n	n
SMILES	GPR151 activ	MITF primary	TEAD-YAP inh	FBW7 act	MITF inh conf	AlphaScreen intf2	others
Fc1ccccc1CN1CCN(Cc2cccc3ccccc23)CC1	n	73.8	n	n	n	n
CCCCCOC(=O)C1=C(C)OC23OC(N)=C(C#N)C12C(=O)c1ccccc13 (stereo unspecified)	n	n	n	n	x	x
Cc1ccc(C)n1C(CC(=O)O)c1cccc(Cl)c1 (stereo unspecified)	n	76.8	n	n	n	n
Cc1ccc(C(C)C)c(OCCNCc2ccco2)c1	n	55	n	n	n	n
COc1ccc(C)cc1NC1CCCCC1	n	76.6	n	n	n	n
COc1cccc2c1OC1(C)C(C(=O)Nc3ccc(C)cc3C)C2NC(=S)N1c1ccc(Br)cc1 (stereo unspecified)	n	n	n	n	x	x
CCN1C(C(=O)c2ccccc2)=C(NC(=O)c2ccc(C)cc2)c2ccccc2S1(=O)=O	n	54	n	n	n	n
CCC(C)NCCCOc1ccc(Br)cc1C (stereo unspecified)	n	57	n	n	n	n
